Results filed as inconclusive are left out. Calls of active or inactive are those of the source. Calls come from the whole dose curve.

A short description of this experiment: qHTS assay for small molecule agonists of the p53 signaling pathway (AID 651631). Note: nearly all actives have a fitted effect of over 15% in size. The settings on record: HCT-116 p53RE-bla reporter, beta-lactamase FRET ratio, 16 h; series mostly up to 73.3 µM. From the text: U.S. Tox21 Program National Center for Advancing Translational Sciences [NCATS] NIH Chemical Genomics Center [NCGC] U.S. Environmental Protection Agency [EPA] National Institutes of Environmental Health Sciences [NIEHS] National Toxicology Program [NTP] U.S. Food and Drug Administration [FDA] Tox21 Assay Overview: p53, a tumor suppressor protein, is activated following cellular insult, including DNA damage and other cellular stresses. The activation of p53 regulates cell fate by inducing DNA repair, cell cycle arrest, apoptosis, or cellular senescence. The activation of p53, therefore, is a good indicator of DNA damage and other cellular stresses. The CellSensor p53RE-bla HCT-116 cell line (Invitrogen) contains a stably integrated beta-lactamase reporter gene under control of the p53 response elements. The activation of the reporter gene under culture conditions can be detected by fluorescence intensity. This cell line was used to screen the Tox21 compound library in a 1536-well plate format and to identify agonists that activate the p53 signaling pathway.
Tox21 Assay Protocol Summary: The p53RE-bla cells were dispensed at 4,000 cells/5 ul/well in 1536-well black wall/clear bottom plates using a Multidrop dispenser. After the assay plates were incubated at a 37 C/5% CO2 incubator for 5 hours, 23 nL of compounds dissolved in DMSO, positive controls or DMSO only was transferred to the assay plate by a pin tool. The plates were incubated at 37 C for 16 hours. After 1 uL of LiveBLAzerTM B/G FRET substrate was added using a Flying Reagent Dispenser, the plates were incubated at room temperature for 2 hours, and fluorescence intensity was measured by an Envision plate reader.
`CCOCC(=O)O`: the result was inactive. As for `C=C(C)CNCC`, the outcome was inactive. For `CNC(=O)Oc1ccc2c(c1)[C@]1(C)CCN(C)[C@@H]1N2C`, the result was inactive. The result for `CC(O)CC(C)(C)O` (stereo not given) reads “inactive”; that for `CN(C)CCOC(=O)COc1ccc(Cl)cc1`, “inactive”. `C=CC(=O)OCCC(=O)O`: the outcome was inactive.

Take `NCCCCCCN`: the result was inactive.

`CC(CCO)CC(C)(C)C` (stereo not given): the outcome was inactive.

Consider `O=C1C(c2[nH]c3ccccc3c2O)=Nc2ccccc21`, for which the result was inactive. In the case of `O=C(O)c1ccc(S(=O)(=O)N(Cl)Cl)cc1`, the result was inactive.

As to `CCNc1ccccc1`, the result was inactive. The result for `Brc1ccc(Br)c(Br)c1` reads “inactive”; that for `CCCCCCCCCCCC(=O)OC`, “inactive”.

Regarding `CC(=O)Oc1ccc(C)cc1`, the outcome was inactive. As for `CC(=O)OCCOC(C)=O`, the outcome was inactive. The result for `CCCCCCCCCCO` reads “inactive”; that for `CCCOC(=O)c1ccccc1`, “inactive”. As for `N#Cc1ccccc1`, the result was inactive.

As to `Clc1ccccn1`, the result was inactive. As to `c1ccc2c(c1)Cc1ccccc1-2`, the outcome was inactive. Regarding `O=C(O)c1ccccc1C(=O)O`, the result was inactive. In the case of `CCCCCCO`, the outcome was inactive. In the case of `CC(C)CC(=O)CC(C)CC(C)C` (stereo not given), the result was inactive. Take `CC(C)=CCl`: the result was inactive. As to `COc1ccc([N+](=O)[O-])cc1N`, the result was inactive. On to `C=CC(C)CCCC(C)(C)O` (stereo not given), for which the outcome was inactive.

As to `CCCCCCCCCCCCCCCC(=O)OC(C)C`, the outcome was inactive. Turning to `CC1(C)NC(=O)NC1=O`, the outcome was inactive.

`CC1(C)S[C@@H]2[C@H](NC(=O)COc3ccccc3)C(=O)N2[C@H]1C(=O)O`: the result was inactive. As for `CCOC(=O)c1ccc(N)cc1`, the outcome was inactive.

Consider `CCCCCCCC=O`, for which the outcome was inactive. On to `CCCCCCC=O`, for which the outcome was inactive. `CC(CCl)OP(=O)(OC(C)CCl)OC(C)CCl` (stereo not given): the result was inactive.

On to `c1ccc(Oc2ccccc2)cc1`, for which the outcome was inactive. The result for `CC1(C)CC(N)CC(C)(CN)C1` (stereo not given) reads “inactive”. The same measure for `O=C(O)CCCCCCCCC(=O)O`: “inactive”; for `CCCCOC(=O)c1ccc(N)cc1`: “inactive”; for `O=C(OCC1CCC2OC2C1)C1CCC2OC2C1` (stereo not given): “inactive”. For the compound `CC(C)(C#N)c1cc(Cn2cncn2)cc(C(C)(C)C#N)c1`, the outcome was inactive. In the case of `COCCOC(=O)c1ccccc1C(=O)OCCOC`, the result was inactive.

The values above are taken from PubChem BioAssay (Tox21).
